Reference: PubChem BioAssay (NCI)
Values joined by “and” are separate entries in the source; they are usually repeats but may differ in a detail not shown here. Equal values may be shown once. Compounds without any hit were thinned out: in the full panel of roughly 83,000, 20% have a hit.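 For each line, cells grew in 96-well plates with the test compound present at a single concentration for 48 hours.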 Active and inactive are the calls of the source. The calls were made as follows: active = growth percent below 10; inactive = the rest.

System: HL-60(TB) leukemia
Assay: NCI-60 one-dose screen, 48 h (100 = growth as untreated, 0 = no growth, -100 = all killed)
Conditions: 10 µM unless noted

How did the growth turn out when `CN(C)c1nc(NCCNS(=O)(=O)c2ccc(C(=O)/C=C/c3ccc(C(F)(F)F)cc3)cc2)nc(Nc2ccc(F)cc2)n1` was run?
The growth was -21.8% (active).

With `COC(=O)CSC1=C(C)C(=O)C(OC)=C(OC)C1=O` as the molecule, how does the growth read?
Its growth is 45.9% (inactive).

For `Cc1cc(C(NC(=O)CCCCCNc2cccc3c2C(=O)N(C2CCC(=O)CC2=O)C3=O)c2cccc(N(C)C)c2)c(O)c2ncccc12` (centres undefined), which growth is on record?
Its growth is -15.3% (active).

Which growth does the source give for `COc1ccc(OC)c(-c2cc(-c3c[nH]c4ccccc34)nc(N)c2C#N)c1` here?
The growth was -32.2% (active).

With `COc1cc(/C=N/NC(=O)c2ccc3nc(-c4ccc(Cl)cc4)[nH]c3c2)cc(OC)c1OC` as the molecule, how does the growth read?
The growth was 32.1% (inactive).

How did the growth turn out when `C=C1CCC2C3(C)COC(c4ccc(F)cc4)OC3CCC2(C)C1CC(O)C1=CCOC1=O` (centres undefined) was run?
The growth was 35.9% (inactive).

`CC(=O)OC[C@@]1(C)C2CC[C@]3(C)C(CC=C4C5CC(C)(C)CC[C@]5(C(=O)Nc5cccc(C)c5)CC[C@]43C)[C@@]2(C)C[C@@H](OC(C)=O)[C@@H]1OC(C)=O` (some centres undefined) was tested. Which growth did it give?
The growth was 29.4% (inactive).

For `COc1ccc(CN2[C@@H](C(=O)NCc3ccc(C(=O)NO)cc3)Cc3c([nH]c4ccccc34)[C@@H]2C)cc1`, which growth is on record?
Its growth is -5.52% (active).

For `Cc1nc(Nc2ccccn2)sc1C1=NNC(c2ccccc2F)C1` (centres undefined), which growth is on record?
Its growth is 4.96% (active).

With `CCc1ccccc1NC(=O)N/C(N)=N/c1nc2ccccc2s1` as the molecule, how does the growth read?
The growth was -27.2% (active).

Which growth does the source give for `O=C(CSc1nnc(-c2c[nH]c3ccccc23)n1-c1ccccc1)c1ccccc1` here?
Its growth is 87.2% (inactive).

With `COc1ccc(-c2nc3cc(C)ccc3n2CC(=O)N=Nc2c(O)[nH]c3ccc(OC)cc23)cc1` as the molecule, how does the growth read?
Its growth is -62.1% (active).

Which growth does the source give for `O=C(Nc1cc(Cl)cc(Cl)c1)Nc1cc(Cl)cc(Cl)c1` here?
Its growth is -15.1% (active).

How did the growth turn out when `COc1cc(/C=C/C(=O)c2nnn(-c3ccc(Cl)cc3)c2C)cc(OC)c1OC` was run?
The growth was -5.43% (active).

With `Cc1cccc(NC(=O)CN2CCN(c3ncnc4c3cnn4-c3ccccc3)CC2)c1` as the molecule, how does the growth read?
Its growth is 88.3% (inactive).

Which growth does the source give for `Nc1nc2cc(-c3ccc4ncnc(NCc5ccccc5)c4c3)ccc2o1` here?
Its growth is -43.8% (active).

Which growth does the source give for `COc1cc2c(c(OC)c1OC)C(=O)CC(c1cccc(NC(=O)c3cccc(N)c3)c1)O2` (centres undefined) here?
Its growth is 86.4% (inactive).

`Cn1cc(-c2cc(N)n3nc(-c4cn(C)c5ncc(Br)cc45)cc3n2)c2cc(Br)cnc21` was tested. Which growth did it give?
Its growth is -71.2% (active).

With `CN(C)c1ccnc(NCCCSC(c2ccccc2)(c2ccccc2)c2ccccc2)c1` as the molecule, how does the growth read?
The growth was -59% (active).

For `CCCCSc1nc(Nc2ccc(/C(C)=N/NC(N)=S)cc2)c(C#N)c(-c2ccc(F)cc2)n1`, which growth is on record?
The growth was 90.7% (inactive).

Which growth does the source give for `CC(=O)OC[C@@]1(C)C2CC[C@]3(C)C(CC=C4C5CC(C)(C)CC[C@]5(C(=O)Nc5ccc(F)cc5)CC[C@]43C)[C@@]2(C)C[C@@H](OC(C)=O)[C@@H]1OC(C)=O` (some centres undefined) here?
The growth was 27.9% (inactive).

`O=[N+]([O-])c1ccc(-c2nc(-c3ccccc3)c(-c3ccccc3)n2-c2ccc(S(=O)(=O)Nc3ncccn3)cc2)cc1` was tested. Which growth did it give?
The growth was 38.2% (inactive).

With `CC(C)Sc1nc(NCCc2c[nH]c3ccccc23)c(C#N)c(-c2ccccc2)n1` as the molecule, how does the growth read?
The growth was 19.3% (inactive).

`Cn1cc(-c2cc3nc(-c4cn(C)c5ncccc45)cc(N)n3n2)c2cc(Cl)ccc21` was tested. Which growth did it give?
The growth was -66.6% (active).

For `CC1=C(C)C(=O)C(N2CCSCC2)=CC1=O`, which growth is on record?
Its growth is 89.3% (inactive).

`COc1cc(CNC(=O)C[C@H](C)CCC=C(C)C)ccc1OCc1cn(-c2ccccc2F)nn1` was tested. Which growth did it give?
The growth was 91.5% (inactive).

With `COC(=O)c1ccc(-c2c(-c3ccccc3)c(F)c3oc(C(=O)OC)c(N)c3c2-c2ccccc2)cc1` as the molecule, how does the growth read?
Its growth is 105% (inactive).

How did the growth turn out when `O=C1C=CC(=CC=C2N(Cc3ccc4ccccc4c3)c3ccccc3N2Cc2ccc3ccccc3c2)C=C1` was run?
Its growth is -26.5% (active) and -21.5% (active).

How did the growth turn out when `CN(C(=O)c1ccc(C(C)(C)C)cc1)c1sc2c(c1C#N)CCC(=O)C2` was run?
Its growth is 52.4% (inactive).

For `COc1ccc(-c2cc(C(=O)NCc3ccccc3)nn2-c2ccc(S(C)(=O)=O)cc2)cc1OC`, which growth is on record?
The growth was 97% (inactive).

For `COc1cc2c3c(n(CCCN4CCC[C@@H]4CO)c(=O)c2cc1OC)-c1cc2c(cc1C3=O)OCO2`, which growth is on record?
The growth was -15.4% (active).

How did the growth turn out when `COc1ccc2cc([C@H](C)C(=O)NCc3ccccc3)ccc2c1` was run?
The growth was 5.91% (active).

With `CC(=O)Nc1ccc(-n2cnc3cc(-c4ccc(NS(C)(=O)=O)cc4)ccc32)cc1` as the molecule, how does the growth read?
The growth was 59.9% (inactive).

For `COc1ccc2c(c1)c(/C=N/Nc1ccc3ccccc3n1)cn2C`, which growth is on record?
Its growth is -57.7% (active).
